# According to ChEMBL document CHEMBL3988442, “University of Dundee, Small-Polar-MMV Screening Library” (2021):
# Hit rate of the full screen: of about 48,000 compounds, about 13,000 (27%) showed an effect of 50% or more. The list shows a part of the results.
# System: Wolbachia pipientis
# Test: Anti-Wolbachia Cell-Based Screen
# Type: functional
# Design: scale not given: in the data most compounds retested in dose-response had high values
# Details: 5 µM
row,Structure (SMILES),Percent Effect [%]
1,Cn1nc(COc2cncnc2)c2c1CCN(Cc1ccco1)C2.O=C(O)C(F)(F)F,2.599
2,O=C(NC1CCCC1)N1CCCC(c2nccn2Cc2ccncc2)C1 (stereo not drawn),-3.815
3,Cn1c(=O)n(C)c2cc(NS(=O)(=O)Cc3ccccc3)ccc21,78.16
4,Cn1ncc2c(=O)[nH]c(CN3CCC(Cc4ccccc4)CC3)nc21,-8.773
5,COc1ccc(OC)c(C2CCN(C(=O)C3CCOCC3)C2)c1 (stereo not drawn),3.237
6,O=C(NCCCC(=O)N1CCN(CC2CC2)c2ccccc21)C1CC1,-7.741
7,CC(=O)N1CCCC(Cc2cnc(-c3c(C)nn(C)c3C)cn2)C1 (stereo not drawn),146.7
8,CCC(=O)NCC(c1ccc(SC)cc1)N1CCc2sccc2C1 (stereo not drawn),101.9
9,CN1CC(c2ccccc2)CC12CCN(C(=O)c1ccc(F)cc1)CC2 (stereo not drawn),-4.742
10,COc1cccc([C@H]2CN(CCCS(=O)(=O)N(C)C)C[C@@H]2N)c1,-12.77
11,Cc1nc(CN(C)C(=O)Nc2cnn(CC3CCCO3)c2)cs1 (stereo not drawn),-5.003
12,COC(=O)CCNC(=O)c1nnn(-c2ccc(C)cc2)c1C1CC1,120.1
13,Cc1ccc(CN2CCc3ncnc(C4CC4)c3CC2)s1.O=C(O)C(F)(F)F,-13.47
14,CN1[C@@H](CCC(=O)NCc2ccc(F)cc2)CNC(=O)[C@H]2NCC[C@H]21,3.15
15,COc1c(NC(=O)N(C)CCOc2ccc(F)cc2)c(C)nn1C,-9.317
16,CCOCCN1CCc2cncnc2C1,24.85
17,N#CCCSc1sc2c(O)cc(O)nc2c1C#N,107.9

row,Structure (SMILES),Percent Effect [%]
1,CCN1CCC(NC(=O)Cc2csc(C(C)(C)C)n2)CC1,4.843
2,CN(C)C(=O)c1nc2c(s1)CCCN2Cc1ccccc1,-4.503
3,CS(=O)(=O)NCC1CCN(C(=O)Oc2ccccc2)CC1,-10.63
4,CNc1ncc(-c2csc(NC(=O)C[C@H]3COCCN3)n2)cn1.Cl,71.35
5,Cc1nc2ccccc2n(Cc2nnnn2C2CC2)c1=O,11.64
6,O=C(NCc1ccc(-n2cncn2)nc1)c1ccc2c(c1)CCO2,2.792
7,Cl.c1ncc(-c2ccc(C3CNCCO3)nc2)cn1 (stereo not drawn),106.1
8,Cc1cc(N2CCC(CO)(CC3CCCCO3)CC2)nc2ccccc12 (stereo not drawn),-15.69
9,CS(=O)(=O)NCCNC(=O)NC1(c2ccc(F)cc2)CCCC1,1.188
10,Cc1ccc(C2CCCN2S(=O)(=O)N(C)Cc2cnn(C)c2)o1 (stereo not drawn),13.71
11,O=C(O)C(F)(F)F.O=C1CCCN1Cc1ncn2c1CN(Cc1cccs1)CCC2,-6.025
12,COC(=O)C(CNC(=O)Nc1cn[nH]c1)Cc1cccc(C)c1 (stereo not drawn),-11.43
13,COc1cccc(CN2CCCCCC2c2sccc2C)c1O (stereo not drawn),115
14,COc1cc(N2CC[C@@H](OC)[C@@H]2Cc2ccccc2)ncn1,2.999
15,Cn1cc(CN2C[C@@H]3OCCN(CC4CCCC4)[C@@H]3C2)cn1,-2.926
16,COc1ccc(N2CCN(C(=O)COc3nccc(C)n3)CC2)cc1,79.4
